Results reported in PubChem BioAssay (NCI).
The panel holds about 83,000 compounds, 20% with a hit somewhere; the sample as a whole holds those more often.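 In brief: 96-well plates, 48 h treatment, single concentration, percent growth endpoint.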 Values without a mark were called inactive. Active and inactive are the calls of the source. How the source made its calls: active means growth percent below 10; inactive means the rest.

tested on: RPMI-8226 leukemia; assay: NCI-60 one-dose screen, 48 h (100 = growth as untreated, 0 = no growth, -100 = all killed); conditions: 10 µM unless noted

SMILES	growth
CC1=C(C(=O)Nc2ccccc2)C(c2cccc3ccccc23)n2c(nc3ccccc32)N1 (configuration not stated)	76.9%
COc1ccc(NC(=O)CSc2nnc(-c3ccc(-c4nc5ccccc5[nH]4)cc3)o2)cc1	18.4%
COc1cc2cc(C(=O)N3C[C@@H](CCl)c4c3cc(OC(=O)N(C)CCSSCCN3CCOCC3)c3ccccc43)[nH]c2c(OC)c1OC	-11.5% (active)
CC(=O)C[n+]1cccc2c3ccccc3ccc21	64%
CC[C@]12C=CCN3CC[C@]4(C(=C(C(=O)OC)C1)Nc1cc(OC)c([C@@H]5[C@H]6O[C@H]6[C@@]6(CC)CC(C(=O)OC)=C7Nc8cc(O)ccc8[C@@]78CCN5[C@@H]68)cc14)[C@@H]32	-5.84% (active)
Cc1ccccc1Nc1nnc(-c2c[nH]c3ccccc23)o1	7.25% (active)
COc1cncc(-c2ccc3ncnc(N4CCc5ccc(Cl)cc54)c3c2)c1	-21.2% (active)
Clc1ccc2c(NCCNC34CC5CC(CC(C5)C3)C4)ccnc2c1	0.134% (active)
Cn1cc(-c2cc(N)n3nc(-c4c[nH]c5ccccc45)cc3n2)c2cc(Br)ccc21	-9.12% (active)
Cc1nn(-c2ccccc2)c2nc(C)n(CC(=O)N/N=C/c3cccc([N+](=O)[O-])c3)c(=O)c12	85.3%
Cc1ccc(S(=O)(=O)Nc2ccc(-c3ccc4c(c3)NC(=O)/C4=C\c3ccc[nH]3)cc2)cc1	63.6%
O=C1c2cccc3c(N4CCN(c5ccccc5)CC4)ccc(c23)C(=O)N1c1cccc(-c2nn(-c3ccccc3)cc2-c2nc3ccccc3s2)c1	95.9%
COc1ccc(-c2cc(-c3cc(C(C)C)c(O)cc3C)nn2-c2ccc(S(N)(=O)=O)cc2)cc1	16.5%
Clc1ccc(-c2nc3c4c(-c5ccccc5)c(-c5ccccc5)n(Cc5ccccc5)c4ncn3n2)cc1	-34.7% (active)
Cc1ccc(-c2cc(C(=O)N=Nc3c(O)[nH]c4ccc(F)cc34)c3ccccc3n2)cc1	103%
COc1ccc(/C=C/c2nc3ccccc3n3c(-c4cccc([N+](=O)[O-])c4)nnc23)cc1	-18.3% (active)
O=C(c1ccc(O)cc1)C1[C@H](c2ccc(Cl)cc2)[C@@H](c2ccccc2)NC12C(=O)Nc1ccccc12 (some centres not stated)	-3.39% (active)
N#C/C(=C1/C(=O)Nc2ccccc21)c1nnc(NC(=O)c2ccc(-n3c(=O)[nH]c4ccccc4c3=O)cc2)s1	11.5%
CN(C(=O)CN1C(=O)/C(=C/c2ccco2)SC1=S)C1CCS(=O)(=O)C1 (configuration not stated)	98%

SMILES	growth
COc1c2c(cc3c1C(CCc1ccccc1)N(C)CC3)OCO2 (configuration not stated)	-15.5% (active)
COc1cc(C2CC(c3ccc(F)cc3)=Nc3c(N)nc(N)nc3N2)ccc1Oc1nc(Nc2ccc(F)cc2)nc(N(C)C)n1 (configuration not stated)	15.7%
CC(C)C[C@H](NC(=O)CNC(=O)C[C@H]1O[C@@H]2OC3(C)CC[C@H]4[C@H](C)CC[C@@H]([C@H]1C)[C@@]24O3)B(O)O	-11% (active)
Cc1[nH]nc2ccc3nc(-c4cnn(CCO)c4)c4c(c3c12)CCCC4	33.8%
CCCN(CCC)S(=O)(=O)c1ccc(C(=O)O)cc1.CCCN(CCC)S(=O)(=O)c1ccc(C(=O)O)cc1.[Cl][Pt+2][Cl].[NH2-].[NH2-]	12.3%
COc1ccc(N=Nc2c(N)nn3c(-c4ccc5c(c4)C=S=C5)ccnc23)cc1	9.87% (active)
O=C(NNC(=O)c1ccc(OCc2nc3ccc(Cl)cc3[nH]2)cc1)Nc1ccc(Cl)c(Cl)c1	102%
Cc1nc(Nc2ccccn2)sc1C1=NNC(c2ccccc2F)C1 (configuration not stated)	30.4%
COc1ccc(-c2nc3ccccc3n2CC(=O)N=Nc2c(O)[nH]c3ccc(Br)cc23)cc1	79.1%
CC[C@]12C=CCN3CC[C@@]4(c5ccc(OC)cc5N(C)[C@H]4[C@@](O)(C(=O)OC)[C@@H]1OC(=O)CCC[P+](c1ccc(OC)cc1)(c1ccc(OC)cc1)c1ccc(OC)cc1)[C@@H]32	-45.5% (active)
COc1ccc(-c2cc(C(=O)N=Nc3c(O)[nH]c4ccc(Cl)cc34)c3ccccc3n2)cc1OC	119%
Fc1ccc(Nc2nnc(-c3c[nH]c4ccccc34)o2)cc1	24.7%
O=C(NN1C(=O)/C(=C/C=C/c2ccc([N+](=O)[O-])o2)SC1=S)c1ccc(O)cc1	-26.1% (active)
Cc1cccc(-c2ccccc2Oc2ccc3nnc(Cl)n3n2)c1	107%
C[C@H](NC(=O)c1ccc2c(-c3ccc(C(F)(F)F)cc3)cccc2c1)c1ccccn1	21.4%
Cc1ccc(C(=O)Nc2cc(-c3ccccc3)cc(C(F)(F)F)c2)cc1C#Cc1cnc2cccnn12	36.9%
O=[N+]([O-])c1cccc(-c2nnc3c(/C=C/c4ccc(F)cc4)nc4ccccc4n23)c1	102%
O=C1Nc2cc(-c3ccc(NS(=O)(=O)c4ccc(C(F)(F)F)cc4)cc3)ccc2/C1=C/c1ccc[nH]1	26%
